# USP28 inh: blocks human USP28 ubiquitin-rhodamine cleavage; Q96RU2; purified USP28, Ub-rhodamine cleavage fluorescence, 30 min; inhibition, % at 25 µM; 47,000 tested, 3% active
# USP8 block: inhibitors of human USP8 deubiquitinase. P40818. purified USP8, Ub-rhodamine cleavage fluorescence, 30 min. inhibition, % at 20 µM. 47,000 tested, 4.2% active
# USP17 inh: human USP17-like deubiquitinase inhibition; AID 1645855; inhibition, % at 50 µM; purified USP17, Ub-rhodamine cleavage fluorescence, 3 h; 47,000 tested, 6.5% active; A8MUK1
# USP30 inh: blocks human USP30 ubiquitin-rhodamine cleavage | Q70CQ3 | purified USP30, Ub-rhodamine cleavage fluorescence | inhibition, % at 25 µM | 47,000 tested, 5.3% active | AID 1645860
# Target sequence (Q70CQ3 whole entry, looked up): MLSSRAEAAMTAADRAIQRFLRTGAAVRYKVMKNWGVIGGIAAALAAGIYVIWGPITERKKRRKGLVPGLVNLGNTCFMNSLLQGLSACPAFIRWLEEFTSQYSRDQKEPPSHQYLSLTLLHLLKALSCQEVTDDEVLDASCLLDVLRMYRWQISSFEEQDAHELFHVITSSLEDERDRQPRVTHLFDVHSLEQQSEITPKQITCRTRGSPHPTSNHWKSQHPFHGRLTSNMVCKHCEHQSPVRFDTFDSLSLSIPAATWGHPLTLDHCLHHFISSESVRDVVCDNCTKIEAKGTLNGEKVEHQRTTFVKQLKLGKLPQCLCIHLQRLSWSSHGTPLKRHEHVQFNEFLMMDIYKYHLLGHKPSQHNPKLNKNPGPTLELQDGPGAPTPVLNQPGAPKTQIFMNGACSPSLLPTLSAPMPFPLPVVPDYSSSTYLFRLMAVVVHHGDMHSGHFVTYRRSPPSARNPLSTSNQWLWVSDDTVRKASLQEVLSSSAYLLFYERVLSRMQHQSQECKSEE
# * marks the source's active call; other numbers are inactive results; · = no result given. Sampled rows, rich in hits. Any-hit rate of the full collection: about 14%. Rule as the data show it: active = inhibition above about 30%; inactive = the rest.
SMILES,USP28 inh,USP8 block,USP17 inh,USP30 inh
CSc1cccc(NC(=O)C2C3C=CC4(O3)C2C(=O)N(CCc2ccccc2)C4C(=O)NC2CCCCC2)c1 (stereo not given),0.0,56.8*,10.2,-1.0
CC(=O)NC(Cc1ccccc1)C(=O)NC1CCN(c2nc(C)cc(C)c2C#N)CC1 (stereo not given),-6.9,-5.5,-14.0,-28.1
Cc1cc(OCC(=O)Nc2ccc(C#N)cc2)nc(N2CCCCCC2)n1,0.0,-2.3,5.8,8.7
COc1ccc(Br)c(-c2nc(CS(=O)(=O)c3ccc(F)cc3)no2)c1,27.7,26.4,18.1,38.4*
Cc1cccc(-n2nnc(C(=O)Nc3ccc(F)cc3)c2C)c1,18.6,18.0,18.9,31.5*
CNc1nc(C2CCCN2)nc2c1CCN(S(=O)(=O)C1CCCCC1)C2 (stereo not given),·,-6.9,4.6,·
CC(C)OC(=O)c1cc2c(ccn2C)n1CC(=O)N(Cc1ccccc1)c1ccc(F)cc1,-14.5,56.3*,20.8,-198.9
O=[N+]([O-])c1ccc(Cc2nnc(-c3ccccc3Cl)o2)cc1,47.9*,-7.5,34.6*,0.7
O=C(NCc1cccc(F)c1)c1ccc2c(c1)NC(=O)C1CCCN21 (stereo not given),-11.8,66.8*,47.6*,-58.7
O=S(=O)(c1ccccc1)c1cnc2cc3c(cc2c1N1CCOCC1)OCCO3,0.6,0.5,-1.6,21.0
COc1ccc(-c2cc3nc(C)cc(Nc4cccc(C)c4)n3n2)cc1OC,-13.3,-3.7,-4.8,-15.8
O=C(NC1CCCCC1)C(c1ccc(F)cc1)N(C(=O)CN1C(=O)c2ccccc2S1(=O)=O)c1ccccc1 (stereo not given),11.2,13.5,20.4,31.5*
O=C(Nc1sc2c(c1-c1nc3ccccc3[nH]1)CCCC2)c1ccncc1,-160.4,31.2*,17.1,-173.7
O=C(c1nc(-c2ccc3[nH]ccc3c2)no1)N1CCN(c2ccc(Cl)cc2)CC1,-17.6,-13.4,-27.7,-14.1
CC1(C)Cc2c(c(N3CCOCC3)nc3sc4c(NCc5ccco5)ncnc4c23)CO1,-28.5,-17.2,-22.1,-78.8
O=C(N1CCCC1)N1CCC2(CC1)CCN(c1ncccn1)C2,-90.0,-79.3,-94.0,-383.2
COc1cc2c(=O)n(CCCC(=O)NCC3CCCO3)c(=O)n(CC(=O)NC3CCCCC3)c2cc1OC (stereo not given),11.1,12.3,3.3,33.1*
CCCCN1CC(c2nc3ccccc3n2C/C=C/c2ccccc2)CC1=O (stereo not given),22.0,6.0,·,22.2
O=C1Nc2ccccc2S/C1=C/c1ccccc1,-43.5,-9.7,-15.4,-29.1
COc1ccc(-c2cc(C(F)F)n3ncc(C(=O)Nc4ccc5c(c4)OCCO5)c3n2)cc1,4.8,4.2,11.0,55.9*
O=C(Nc1cc(=O)[nH]c2nc(COc3ccccc3)nn12)c1ccc(F)cc1,-106.1,7.0,-78.6,-144.7
CC(C)CNc1nc2c(cc1C(=O)NCC1CC1)CCN(S(C)(=O)=O)CC2,-1.6,-7.4,25.2,-15.4
O=C(NC1CCCC1)c1cccc(NC(=O)c2nsc3ccccc23)c1,·,-0.9,31.5*,·
COc1cc(O)c2c(c1C)C(C)(C(C)=O)OC2=O (stereo not given),-3.2,-9.6,-46.7,-17.3
COc1cc(OCc2ccccc2)ccc1CN1CCN(c2ccccn2)CC1,0.0,18.6,-0.3,-0.6
SMILES,USP28 inh,USP8 block,USP17 inh,USP30 inh
CC1=C(C(=O)c2ccc(Cl)cc2)C(c2ccc(C)cc2)NC(=O)N1 (stereo not given),-17.4,-0.4,-10.8,-37.0
CC(C)(C)n1ncc2c(=O)n(Cc3cccc([N+](=O)[O-])c3)cnc21,78.9*,1.0,-22.1,11.2
Fc1ccc(Cc2nc(-c3ccnc(N4CCCC4)c3)no2)cc1,47.9*,-4.8,-9.4,0.5
Brc1ccc(-c2cn3c4ccccc4n(CCN4CCCCC4)c3n2)cc1,9.3,47.9*,19.9,17.8
COc1ccc(NS(=O)(=O)c2cc(NC(=O)CCC(=O)c3ccc(F)cc3)ccc2C)cc1,2.3,1.8,-7.9,36.0*
C=C1NC(=O)c2c(sc(C(=O)OCC(=O)Nc3cccc(C)c3C)c2C)N1,9.3,9.9,20.8,20.6
O=[N+]([O-])c1cc(S(=O)(=O)Nc2ccccc2)ccc1NCc1ccc(F)cc1,-35.0,0.1,4.7,35.5*
Oc1ccc2ccccc2c1CN1CCN(c2ncccn2)CC1,·,-0.1,36.1*,·
Cc1cc(C)c(C(=O)CSc2nnc(-c3ccccc3)o2)cc1C,-16.3,56.3*,5.4,-57.3
CCOC(=O)c1nc(Nc2cccc(C)c2)c2c3c(sc2n1)CCCC3,-21.5,10.4,-20.6,-34.8
Cc1cc(O)c2c(c1)C(=O)c1cc(O)cc(O)c1C2=O,-86.1,-13.9,1.9,-486.4
CCN(CC)C(=O)c1sc(NC(=O)c2cc(-c3ccccc3Cl)nc3ccccc23)c(C(N)=O)c1C,4.5,47.1*,13.5,5.2
COc1ccc(NC(=O)c2nnn(-c3ccccc3F)c2C)cc1OC,73.9*,0.4,-6.6,-2.0
CCOC(=O)c1cc2c(ccn2C)n1CC(=O)NC(c1ccccc1)c1ccccc1,-31.7,65.1*,23.4,-153.0
COc1cccc(C2CC(c3ccc(F)cc3)=NC3(CCN(C)CC3)N2)c1O (stereo not given),-12.1,40.9*,-5.7,-51.8
Fc1ccc(Cn2cc(-c3noc(-c4ccco4)n3)nn2)cc1,0.0,-4.8,-3.9,-137.2
Cn1c(-c2ccccc2)c(C2c3ccccc3C(=O)N2CC(=O)NCC(N)=O)c2ccccc21 (stereo not given),4.3,6.5,0.0,-16.3
CN(C)C(Cc1ccccc1)C(=O)c1ccc2c(c1)NC(=O)CO2 (stereo not given),6.2,-1.1,-0.7,-0.7
N#Cc1ccc(C(=O)Nc2nc3c(s2)CN(Cc2ccccc2)CC3)cc1,-0.9,-269.2,-23.1,-10.6
COc1ccccc1N1CCN(C(=O)c2ccc3c(=O)n(CCc4ccccc4)c(=O)[nH]c3c2)CC1,7.8,29.5,20.3,35.4*
O=C1Cc2ccccc2C(=O)N1c1ccc2c(c1)OCO2,36.1*,81.5*,66.3*,-51.5
O=C(CC1CCCC1)N1CCC[C@@H]1Cn1nnc(-c2cccnc2)n1,13.3,17.7,6.0,21.8
Cc1ccc(C(=O)CCC(=O)NC(Cc2ccccc2)c2ccccc2)cc1 (stereo not given),-54.4,-0.1,-11.5,-225.9
CCOCCCNC(=O)c1ccc(Cn2c(=O)[nH]c3cc(OCC)c(OCC)cc3c2=O)cc1,·,7.3,10.9,·
COCCC(=O)N1CCC(c2nc3ccccn3c2NC(C)(C)C)CC1,7.4,13.9,7.5,0.2
CC(NC(=O)c1ccc(-c2nnc(-c3ccccc3)o2)cc1)c1ccc(S(C)(=O)=O)cc1 (stereo not given),22.5,4.4,70.9*,41.5*
COc1cccc(C(=O)Nc2nc(-c3nnn(-c4ccc(C)c(F)c4)c3C)ns2)c1,64.3*,55.7*,61.5*,95.0*
NC1=NC2(CCC(c3ccccc3)CC2)n2c(nc3ccccc32)N1 (stereo not given),-0.8,0.2,4.1,-2.8

# Assay outcomes (PubChem)
